Positions count from the first letter of the chain named. In all, about 24,000 sequences were measured (“enrichment r”: median about 0.99, highest 2% from about 3.7 on). Shown is part of a subset that was picked to be rich in the highest values.
T1: UNK ZnF1-3 (human, UniProt Q9C0B0 31-174)
T1 sequence: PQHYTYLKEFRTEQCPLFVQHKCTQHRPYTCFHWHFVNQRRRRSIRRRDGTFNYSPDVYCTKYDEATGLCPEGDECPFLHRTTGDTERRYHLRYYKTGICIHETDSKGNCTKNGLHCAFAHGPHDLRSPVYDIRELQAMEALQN

B1: chr16:57198444:57198445:-_ENSMUSG00000022749_ENSMUST00000023431|mus_mus|motif|central (ssRNA)
RNA: GGGAGUUCUACAGUCCGACGAUCCCUAAAAGAAGCUGGCGUCUUACUACAGUAAUACUGAGCCAAAGAGAACAGGUCUUCGGUGUCUUCCAGAUUCAGGCUGGCCGGGGUACUUUCCAAAAAGCGGAUAACUUCUUCUUUGCUCAACAGAGGAUUGAGCAUCA
B2: chr22:36164377:36164378:-_ENSG00000100320_ENST00000405409|hu_hu|motif|central (ssRNA)
RNA: GGGAGUUCUACAGUCCGACGAUCACGGCCCUCUACCACGGUGCCGUGUAAUUUCUCCCUGGCCCUGUCUGCAUCAGCACGGUUCUCGAAAGUUACGAACCCGAAUCCCUUAGAGCCACGUUCAUUAAAGAUUAUUUCUACAUCCAACAGAGGAUUGAGCAUCA
B3: chr6:86333760:86333761:-_ENSG00000135316_ENST00000355238|hu_mus|hu_hu_hu_mus_True|98_108 (ssRNA)
RNA: GGGAGUUCUACAGUCCGACGAUCUUCUUCAAGAAUCUGUUCCUUGGUUUUACUCUUAGGAAUCGAGCCCACAAAAAGCCUAUUGUUGGCAACUGAGAUGCAGACACCAAUGUGCUUCCCGGAACGAAUUUCAUGAUUAUUAUACAACAGAGGAUUGAGCAUCA
B4: chr12:493273:493274:-_ENSG00000073614_ENST00000399788|hu_mus|hu_hu_hu_mus_False|58_108 (ssRNA)
RNA: GGGAGUUCUACAGUCCGACGAUCUUUUCUCUCUACCACAGGGAUCUUCAAUGUAGAUCCUUGAAGUUCCCAAAAUUUUGCUAGUUGAUCCAAGAAGUCCAAUCUUACUCUAGUCAUUGCCUCAAGUUCAUUCAGGCGCUGGACCAACAGAGGAUUGAGCAUCA
B5: chr2:117093540:117093541:+_ENSMUSG00000027349_ENSMUST00000028825|mus_hu|motif|central (ssRNA)
RNA: GGGAGUUCUACAGUCCGACGAUCCAUUGUAAUCGUUGUCUUGGGUGACAAAGCAUAACGCUUAGGCUGAUAAAUUCUUGCGGUAUCAUCUGUUUUUACCUUUGCUCUAUCAGACCAUCCAAAGGACUGUACAGUCACAUCUAACAACAGAGGAUUGAGCAUCA
B6: chr16:45382771:45382772:-_ENSMUSG00000022661_ENSMUST00000163230|mus_mus|mus_mus_mus_hu_True|28_98 (ssRNA)
RNA: GGGAGUUCUACAGUCCGACGAUCCUGGGUCAUGUUAUGGGCCCAAUGGACAGGGAGGGCAUGCUUCUCAAAAAAUGUGAGCUAUUGUCUAAGACUAACAAUAUUUACUAAGUGCUAAAAAUAAGUUAAAUGAAUAAGUUAAGACAACAGAGGAUUGAGCAUCA
B7: chr16:45382771:45382772:-_ENSMUSG00000022661_ENSMUST00000163230|mus_mus|mus_mus_mus_hu_True|1_28 (ssRNA)
RNA: GGGAGUUCUACAGUCCGACGAUCCUGGGUCAUGUUAUAAGACAAAUGGACAGGGAGGGCAUGCUUCUCAAAAAAUGUGAGCUAUUGUCUAAGACUAACAAUAUUUACUAAGUGCUAAAAAUAAGUUAAAUGAAUAAACAUUACCAACAGAGGAUUGAGCAUCA
B8: chr16:45382771:45382772:-_ENSMUSG00000022661_ENSMUST00000163230|mus_mus|mus_mus_mus_hu_True|8_28 (ssRNA)
RNA: GGGAGUUCUACAGUCCGACGAUCCUGGGUCAUGUUAUAAGACAAAUGGACAGGGAGGGCAUGCUUCUCAAAAAAUGUGAGCUAUUGUCUAAGACUAACAAUAUUUACUAAGUGCUAAAAAUAAGUUUUAAAUGGACGUUAAGACAACAGAGGAUUGAGCAUCA
B9: chr16:45382771:45382772:-_ENSMUSG00000022661_ENSMUST00000163230|mus_mus|mus_mus_mus_hu_True|28_58 (ssRNA)
RNA: B6 RNA with G38A, G39A, C41A, C43A, G80A, U84C, G86C
B10: chr16:45382771:45382772:-_ENSMUSG00000022661_ENSMUST00000163230|mus_mus|mus_mus_mus_hu_True|28_28 (ssRNA)
RNA: B6 RNA with G38A, G39A, C41A, C43A
B11: chr6:29491266:29491267:-_ENSMUSG00000012535_ENSMUST00000012679|mus_mus|FALSE|FALSE (ssRNA)
RNA: GGGAGUUCUACAGUCCGACGAUCGGGUUGGGCUCUACAUUAAAAGCAACUUUGACCCUGGCUAGUCCGGACUAUCAUCCCUAACCAUGAUAUAAGCAGACCAGGCUCCUUGUCUGGACAUUUCUAAAGGUGAACAGUUGGGGGCAACAGAGGAUUGAGCAUCA
B12: chr3:182775190:182775191:-_ENSG00000078070_ENST00000265594|hu_mus|FALSE|FALSE (ssRNA)
RNA: GGGAGUUCUACAGUCCGACGAUCCUGCACACUACAGUCUCUUUCAAACAAGUACACUGCGUUGCCAUGGUGAUCACCAAACACCUGGACUUCUACAUGCCUUGGAGUGUCCACGAACUUCUCGAUCAACAUUGCAUCAUCAUUCAACAGAGGAUUGAGCAUCA
B13: 49705422_49710499_381_CDS_ENSG00000102531_ENST00000398316|human|control|control (ssRNA)
RNA: GGGAGUUCUACAGUCCGACGAUCAAAGUUGGACCUUCCAUGUGUAGAGUGAGCAUCUACAUCUCCAUAGACUUGUGAAGACUGAUACUGUGGCAUAUACUGUGUUGUCAUGUCUCCAGCUCCAGUCACGGGUGAGUACAUAUGCAACAGAGGAUUGAGCAUCA
B14: chr1:39494564:39494565:+_ENSG00000168653_ENST00000372967|hu_hu|hu_hu_hu_mus_True|1_1 (ssRNA)
RNA: GGGAGUUCUACAGUCCGACGAUCAUGCAUUCGCCUCAUCGUUUUGUACCGAAGCAAGCACUCUUCGAAGUCAUCGAACUCUAUCUUGCACUCCUUUUUCGCCCGGGUCCCACCGAUCCCGUGUGCACACUCUAUCCAUUCUUUCAACAGAGGAUUGAGCAUCA

Molecular target: T1, UNK ZnF1-3
Experiment: nsRBNS (natural sequence RNA bind-n-seq); RBNS binding buffer (assumed for nsRBNS): 25 mM Tris pH 7.5, 150 mM KCl, 3 mM MgCl2, 0.01% Triton X-100, 500 ug/ml BSA, 20 U/ml SUPERase-In, 4 C; UNK is unkempt and MSI1 is Musashi-1; names of the RNAs are library labels; protein concentration not given here; high values mean tight binding

**Q.** Which binding signal does the source give for B1 here?
**A.** 1.25 enrichment R

**Q.** How did the binding signal turn out when B2 was run?
**A.** 0.844 enrichment R

**Q.** With B3 as the binder, how does the binding signal read?
**A.** 1.34 enrichment R

**Q.** Which binding signal does the source give for B4 here?
**A.** 0.801 enrichment R

**Q.** How did the binding signal turn out when B5 was run?
**A.** 0.494 enrichment R

**Q.** How did the binding signal turn out when B6 was run?
**A.** 8.35 enrichment R

**Q.** Which binding signal does the source give for B7 here?
**A.** 3.32 enrichment R

**Q.** With B8 as the binder, how does the binding signal read?
**A.** 5.08 enrichment R

**Q.** For B9, which binding signal is on record?
**A.** 3.92 enrichment R

**Q.** How did the binding signal turn out when B10 was run?
**A.** 11.4 enrichment R

**Q.** B11 was tested. Which binding signal did it give?
**A.** 0.897 enrichment R

**Q.** How did the binding signal turn out when B12 was run?
**A.** 0.969 enrichment R

**Q.** For B13, which binding signal is on record?
**A.** 0.997 enrichment R

**Q.** With B14 as the binder, how does the binding signal read?
**A.** 0.706 enrichment R

From PMC12136788
